Several values for one entry are separate records, joined by “and”; a condition that tells them apart may be missing. Equal values may be shown once. Among all 5,500 compounds or so, about 2,000 (36%) were called active. About 18% were inconclusive and are not listed. Cut-off read from the data, not from the text of the source: active = normalized growth mostly below about 0.91 (no sharp cut-off); inconclusive = no clear call, values can overlap the other calls; inactive = mostly above about 0.92. Some of the results follow.
Assay: chemical genetic growth profiling, strain panel (AID 1159580);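 note: tested at 20 µM; growth read once vehicle control cultures reached saturation at 30 °C; 1 = growth at the plate median or of vehicle wells; lower values mean less growth of the strain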
Settings: growth OD
[1] = S. cerevisiae deletion strains, locus YAL013W, strain DEP1, stronger effect = lower value
[2] = S. cerevisiae deletion strains, locus YBR021W, strain FUR4, stronger effect = lower value
[3] = S. cerevisiae deletion strains, locus YBR229C, strain ROT2, stronger effect = lower value
[4] = S. cerevisiae deletion strains, locus YCL029C, strain bik1, stronger effect = lower value
[5] = S. cerevisiae deletion strains, locus YDL035C, strain GPR1, stronger effect = lower value
[6] = S. cerevisiae deletion strains, locus YDL074C, strain BRE1, stronger effect = lower value
[7] = S. cerevisiae deletion strains, locus YDL101C, strain DUN1, stronger effect = lower value
[8] = S. cerevisiae deletion strains, locus YDL134C, strain PPH21, stronger effect = lower value
[9] = S. cerevisiae deletion strains, locus YDL185W, strain tfp1, stronger effect = lower value
[10] = S. cerevisiae deletion strains, locus YDL192W, strain arf1, stronger effect = lower value
[11] = S. cerevisiae deletion strains, locus YDR101C, strain arx1, stronger effect = lower value
[12] = S. cerevisiae deletion strains, locus YDR150W, strain NUM1, stronger effect = lower value
[13] = S. cerevisiae deletion strains, locus YDR162C, strain NBP2, stronger effect = lower value
[14] = S. cerevisiae deletion strains, locus YDR318W, strain mcm21, stronger effect = lower value
[15] = S. cerevisiae deletion strains, locus YDR388W, stronger effect = lower value
[16] = S. cerevisiae deletion strains, locus YDR502C, strain sam2, stronger effect = lower value
[17] = S. cerevisiae deletion strains, locus YEL061C, strain CIN8, stronger effect = lower value
[18] = S. cerevisiae deletion strains, locus YER110C, stronger effect = lower value
[19] = S. cerevisiae deletion strains, locus YER155C, strain BEM2, stronger effect = lower value
[20] = S. cerevisiae deletion strains, locus YER167W, strain BCK2, stronger effect = lower value
[21] = S. cerevisiae deletion strains, locus YGL078C, strain dbp3, stronger effect = lower value
[22] = S. cerevisiae deletion strains, locus YGL086W, strain mad1, stronger effect = lower value
[23] = S. cerevisiae deletion strains, locus YGL248W, strain PDE1, stronger effect = lower value
[24] = S. cerevisiae deletion strains, locus YGR078C, strain PAC10, stronger effect = lower value
[25] = S. cerevisiae deletion strains, locus YGR135W, strain pre9, stronger effect = lower value
[26] = S. cerevisiae deletion strains, locus YGR229C, strain SMI1, stronger effect = lower value
[27] = S. cerevisiae deletion strains, locus YGR252W, strain gcn5, stronger effect = lower value
[28] = S. cerevisiae deletion strains, locus YHR030C, strain SLT2, stronger effect = lower value
[29] = S. cerevisiae deletion strains, locus YHR079C, strain IRE1 (second series), stronger effect = lower value
[30] = S. cerevisiae deletion strains, locus YHR094C, strain hxt1, stronger effect = lower value
[31] = S. cerevisiae deletion strains, locus YHR129C, strain ARP1, stronger effect = lower value
[32] = S. cerevisiae deletion strains, locus YHR200W, strain rpn10, stronger effect = lower value
[33] = S. cerevisiae deletion strains, locus YIL066C, strain RNR3, stronger effect = lower value
[34] = S. cerevisiae deletion strains, locus YIL073C, strain SPO22, stronger effect = lower value
[35] = S. cerevisiae deletion strains, locus YIL125W, strain kgd1, stronger effect = lower value
[36] = S. cerevisiae deletion strains, locus YIR030C, strain dcg1, stronger effect = lower value
[37] = S. cerevisiae deletion strains, locus YJL095W, strain BCK1, stronger effect = lower value
[38] = S. cerevisiae deletion strains, locus YJL134W, strain LCB3, stronger effect = lower value
[39] = S. cerevisiae deletion strains, locus YJL168C, strain set2, stronger effect = lower value
[40] = S. cerevisiae deletion strains, locus YJL187C, strain SWE1 (second series), stronger effect = lower value
[41] = S. cerevisiae deletion strains, locus YJR043C, strain POL32, stronger effect = lower value
[42] = S. cerevisiae deletion strains, locus YJR075W, strain HOC1, stronger effect = lower value
[43] = S. cerevisiae deletion strains, locus YKL009W, strain mrt4, stronger effect = lower value
[44] = S. cerevisiae deletion strains, locus YKL068W, stronger effect = lower value
[45] = S. cerevisiae deletion strains, locus YKL085W, strain MDH1 (second series), stronger effect = lower value
[46] = S. cerevisiae deletion strains, locus YKL085W, strain MDH1, stronger effect = lower value
[47] = S. cerevisiae deletion strains, locus YKL190W, strain CNB1, stronger effect = lower value
[48] = S. cerevisiae deletion strains, locus YKR001C, strain vps1, stronger effect = lower value
[49] = S. cerevisiae deletion strains, locus YLR039C, strain RIC1, stronger effect = lower value
[50] = S. cerevisiae deletion strains, locus YLR058C, strain SHM2, stronger effect = lower value
[51] = S. cerevisiae deletion strains, locus YLR102C, strain apc9, stronger effect = lower value
[52] = S. cerevisiae deletion strains, locus YLR262C, strain YPT6, stronger effect = lower value
[53] = S. cerevisiae deletion strains, locus YLR268W, strain sec22, stronger effect = lower value
[54] = S. cerevisiae deletion strains, locus YLR330W, strain CHS5, stronger effect = lower value
[55] = S. cerevisiae deletion strains, locus YLR342W, strain FKS1 (second series), stronger effect = lower value
[56] = S. cerevisiae deletion strains, locus YLR371W, strain rom2, stronger effect = lower value
[57] = S. cerevisiae deletion strains, locus YLR418C, strain cdc73, stronger effect = lower value
[58] = S. cerevisiae deletion strains, locus YML016C, strain PPZ1, stronger effect = lower value
[59] = S. cerevisiae deletion strains, locus YML032C, strain rad52, stronger effect = lower value
[60] = S. cerevisiae deletion strains, locus YML124C, strain tub3, stronger effect = lower value
[61] = S. cerevisiae deletion strains, locus YMR078C, strain ctf18, stronger effect = lower value
[62] = S. cerevisiae deletion strains, locus YMR223W, strain ubp8, stronger effect = lower value
[63] = S. cerevisiae deletion strains, locus YMR263W, strain SAP30, stronger effect = lower value
[64] = S. cerevisiae deletion strains, locus YMR307W, strain GAS1, stronger effect = lower value
[65] = S. cerevisiae deletion strains, locus YNL067W, strain RPL9B, stronger effect = lower value
[66] = S. cerevisiae deletion strains, locus YNL128W, strain TEP1, stronger effect = lower value
[67] = S. cerevisiae deletion strains, locus YNL153C, strain GIM3, stronger effect = lower value
[68] = S. cerevisiae deletion strains, locus YNL233W, strain BNI4, stronger effect = lower value
[69] = S. cerevisiae deletion strains, locus YNL250W, strain rad50, stronger effect = lower value
[70] = S. cerevisiae deletion strains, locus YNL271C, strain bni1, stronger effect = lower value
[71] = S. cerevisiae deletion strains, locus YNL298W, strain CLA4, stronger effect = lower value
[72] = S. cerevisiae deletion strains, locus YNL307C, strain MCK1, stronger effect = lower value
[73] = S. cerevisiae deletion strains, locus YNL322C, strain KRE1, stronger effect = lower value
[74] = S. cerevisiae deletion strains, locus YNR052C, strain pop2, stronger effect = lower value
[75] = S. cerevisiae deletion strains, locus YOL006C, strain TOP1, stronger effect = lower value
[76] = S. cerevisiae deletion strains, locus YOL012C, strain htz1
[77] = S. cerevisiae deletion strains, locus YOL147C, strain pex11, stronger effect = lower value
[78] = S. cerevisiae deletion strains, locus YOR061W, strain CKA2, stronger effect = lower value
[79] = S. cerevisiae deletion strains, locus YOR069W, strain VPS5, stronger effect = lower value
[80] = S. cerevisiae deletion strains, locus YOR136W, strain idh2, stronger effect = lower value
[81] = S. cerevisiae deletion strains, locus YOR144C, strain elg1, stronger effect = lower value
[82] = S. cerevisiae deletion strains, locus YOR184W, strain ser1, stronger effect = lower value
[83] = S. cerevisiae deletion strains, locus YOR316C, strain cot1, stronger effect = lower value
[84] = S. cerevisiae deletion strains, locus YPL055C, strain LGE1, stronger effect = lower value
[85] = S. cerevisiae deletion strains, locus YPL241C, strain CIN2, stronger effect = lower value
[86] = S. cerevisiae deletion strains, locus YPR119W, strain clb2, stronger effect = lower value
[87] = S. cerevisiae deletion strains, locus YPR141C, strain kar3, stronger effect = lower value
[88] = S. cerevisiae deletion strains, locus YPR163C, strain tif3, stronger effect = lower value
[89] = S. cerevisiae deletion strains, locus YPR167C, strain met16, stronger effect = lower value
[90] = S. cerevisiae deletion strains, strain wtn01, stronger effect = lower value
[91] = S. cerevisiae strains, strain wild type, stronger effect = lower value

Measured: normalized growth

c1ccc2c(c1)cc1ccc3cccc4ccc2c1c34
inactive: [1] 1.03 | [2] 1.05 | [3] 1.02 | [4] 0.995 | [5] 1.03 | [6] 1.06 | [7] 1.03 | [8] 1.02 | [9] 0.995 | [10] 0.994 | [11] 0.995 | [12] 1.02 | [13] 1.03 | [14] 0.996 | [15] 0.988 | [16] 1.02 | [17] 1.02 | [18] 0.981 | [19] 1.01 | [20] 1.03 | [21] 0.988 | [22] 0.993 | [23] 1.02 | [24] 1.03 | [25] 1.01 | [26] 1.05 | [27] 1 | [28] 1.01 and 0.927 | [29] 0.982 | S. cerevisiae deletion strains, locus YHR079C, strain IRE1, stronger effect = lower value 0.988 | [30] 0.993 | [31] 1.02 | [32] 0.998 | [33] 1.02 | [34] 1.02 | [35] 1.01 | [36] 0.991 | [37] 1.05 and 0.943 | [38] 1.01 | [39] 0.989 | [40] 1.03 | [41] 1.06 | S. cerevisiae deletion strains, locus YJR066W, strain TOR1, stronger effect = lower value 0.903 | [42] 1.02 | [43] 0.994 | [44] 1 | [45] 1.01 | [46] 1.01 | [47] 1.01 | [48] 0.994 | [49] 1.02 | [50] 1.02 | [51] 0.99 | S. cerevisiae deletion strains, locus YLR113W, strain HOG1, stronger effect = lower value 0.961 | [52] 1.04 | [53] 1.01 | [54] 1.01 | [55] 1.01 | [56] 0.994 | [57] 1.03 | [58] 1.02 | [59] 0.996 | [60] 0.996 | [61] 1.01 | [62] 1.01 | [63] 1.03 | [64] 1.02 | [65] 1.04 | [66] 1.04 | [67] 1.02 | S. cerevisiae deletion strains, locus YNL183C, strain NPR1, stronger effect = lower value 0.884 | [68] 1.03 | [69] 0.998 | [70] 1 | [71] 1.01 | [72] 0.993 | [73] 1.02 | [74] 0.982 | [75] 1.04 | [76] 0.939 | [77] 0.992 | [78] 1.01 | [79] 1.04 | [80] 0.99 | [81] 0.989 | [82] 1.01 | S. cerevisiae deletion strains, locus YOR231W, strain MKK1, stronger effect = lower value 0.979 | [83] 0.992 | [84] 1.08 | [85] 1.03 | S. cerevisiae deletion strains, locus YPL256C, strain CLN2, stronger effect = lower value 0.996 | [86] 0.983 | [87] 1 | [88] 0.995 | [89] 1 | [90] 1.01 | [91] 1.01

Cc1ccc2cc3c(ccc4ccccc43)c3c2c1CC3
inactive: [1] 0.998 | [2] 0.988 | [3] 0.982 | [4] 0.954 | [5] 0.916 | [6] 0.963 | [7] 0.973 | [8] 0.997 | [9] 0.99 | [11] 0.96 | [12] 1 | [15] 0.96 | [17] 0.994 | [18] 0.952 | [19] 0.997 | [20] 0.917 | [21] 1 | [23] 0.981 | [24] 0.957 | [25] 0.924 | [26] 0.841 | [27] 0.922 | [29] 0.954 | [30] 0.981 | [31] 0.983 | [32] 0.933 | [33] 0.949 | [34] 0.906 | [35] 0.941 | [36] 0.961 | [37] 0.828 | [38] 0.99 | [39] 0.967 | [40] 0.99 | [41] 0.993 | [42] 0.904 | [43] 0.999 | [44] 0.997 | [45] 0.999 | [46] 0.999 | [47] 0.958 | [50] 0.981 | [51] 0.983 | [54] 0.986 | [55] 0.91 | [56] 0.974 | [58] 0.987 | [59] 0.908 | [60] 0.98 | [61] 0.959 | [63] 0.986 | [64] 0.711 | [65] 0.985 | [66] 0.931 | [67] 1.03 | [68] 0.933 | [69] 0.966 | [70] 0.959 | [71] 0.949 | [73] 0.998 | [74] 0.951 | [75] 0.937 | [76] 0.778 | [78] 0.98 | [79] 0.988 | [80] 0.927 | [81] 0.963 | [83] 0.981 | [84] 0.931 | [85] 1 | [86] 0.976 | [87] 0.983 | [88] 0.916 | [89] 0.968 | [90] 0.928 | [91] 0.97
active: [10] 0.795 | [13] 0.626 | [14] 0.884 | [16] 0.868 | [22] 0.894 | [28] 0.837 | [48] 0.685 | [49] 0.64 | [52] 0.568 | [53] 0.838 | [57] 0.532 | [62] 0.844 | [72] 0.591 | [77] 0.896 | [82] 0.559

CCCn1c(C)c(C(=O)c2ccc3ccccc3c2)c2ccccc21
inactive: S. cerevisiae deletion strains, locus YAL040C, strain CLN3, stronger effect = lower value 0.99 | S. cerevisiae deletion strains, locus YCL061C, strain MRC1 (second series), stronger effect = lower value 0.99 | [12] 1.01 | S. cerevisiae deletion strains, locus YDR363W, strain ESC2, stronger effect = lower value 0.96 | S. cerevisiae deletion strains, locus YER002W, strain NOP16, stronger effect = lower value 0.999 | [64] 1.01 | S. cerevisiae deletion strains, locus YNL175C, strain NOP13, stronger effect = lower value 0.974 | S. cerevisiae deletion strains, locus YNL197C, strain WHI3, stronger effect = lower value 0.977 | S. cerevisiae deletion strains, locus YNL224C, strain SQS1, stronger effect = lower value 1 | [73] 0.991 | S. cerevisiae deletion strains, locus YOR083W, strain WHI5 (second series), stronger effect = lower value 0.995
